Laboratory results from PubChem BioAssay (NCI).
The panel holds about 83,000 compounds, 20% with a hit somewhere; the sample as a whole holds those more often.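 Cells were grown in 96-well plates and exposed to the test compound at a single concentration for 48 hours; results are reported as percent growth, with values below 10 considered active.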 Unmarked numbers belong to inactive results. The source made the active and inactive calls.

Columns and labels:
Assay in all cases: NCI-60 one-dose screen, 48 h (100 = growth as untreated, 0 = no growth, -100 = all killed)
Details in all cases: 10 µM unless noted
T-47D breast = tested on: T-47D breast
BT-549 breast = tested on: BT-549 breast
MDA-MB-435 melanoma = tested on: MDA-MB-435 melanoma
MCF7 breast = tested on: MCF7 breast
HCT-116 colon = tested on: HCT-116 colon
HCC-2998 colon = tested on: HCC-2998 colon
KM12 colon = tested on: KM12 colon
SW-620 colon = tested on: SW-620 colon

| SMILES | growth (T-47D breast) | growth (BT-549 breast) | growth (MDA-MB-435 melanoma) | growth (MCF7 breast) | growth (HCT-116 colon) | growth (HCC-2998 colon) | growth (KM12 colon) | growth (SW-620 colon) |
| --- | --- | --- | --- | --- | --- | --- | --- | --- |
| N=C(N)c1ccc(-c2ccc(-c3ccc(F)cc3)o2)o1 | 21.4% | 55.3% | -76.9% (active) | 10.5% | 2.27% (active) | 18.4% | 7.92% (active) |  |
| Cc1ccc(Sc2oc(-c3ccc(C)cc3)nc2[P+](c2ccccc2)(c2ccccc2)c2ccccc2)cc1 | 1.57% (active) | -30.9% (active) | -30.3% (active) | -23.8% (active) | 2.12% (active) | 1.79% (active) | -52.8% (active) |  |
| CNC(=O)c1cc(Oc2ccc3nc(NC(C)=O)sc3c2)ccn1 | 90.7% | 96.9% | 102% | 98.9% | 89.2% | 107% | 98.2% |  |
| CCN(c1ccc(Cl)cc1)c1nc(-c2ccc([N+](=O)[O-])cc2)cs1 | 77.2% | 115% | 103% |  | 97.9% | 98.7% | 93.2% | 91.7% |
| COCCNC(=O)c1ccc(-c2nc3ccc4[nH]ncc4c3c3c2CCCC3)cc1 | 44.5% | 10.3% | 16.4% | 35.9% | 13% | 47.5% | 19.7% |  |
| COC(=O)/C(CCC=C(C)C)=C1\[C@@H](OC(C)=O)C[C@@]2(C)[C@H]1C[C@@H](O)[C@H]1[C@@]3(C)CC[C@H](NCCN)[C@@H](C)[C@@H]3CC[C@@]12C | 83.2% | 84.8% | 93.6% | 72.3% | 36.8% | 91.3% | 88.9% |  |
| COc1ccc2c(O)c(/C=C3\N=Nc4ccccc43)oc2c1C[C@@H]1CCNC[C@H]1F | 94.3% | 73.8% | 68.3% | 18.3% | -68.2% (active) | 78% | 10.9% |  |
| CCCCCCNC(=O)Oc1ccc(/C(=C(/C)Cc2ccc(OC)cc2)c2ccc(OCCCN(C)C)cc2)cc1 | 18.9% | 79% | 19.5% | 8.65% (active) | -52.2% (active) | 35.2% | 35.6% |  |
| C#CCn1cnc2c(Nc3cccc(NC(=O)C=C)c3)ncnc21 | 72% | 71.5% | 82.6% | 80.1% | 85.1% | 105% | 96.3% |  |
| COC1C[C@H](O[C@@H]2C[C@H](O[C@@H]3C[C@H](O[C@@H]4C(=O)c5c(cc6cc(O[C@H]7C[C@@H](O[C@H]8C[C@@H](O)[C@H](O)C(C)O8)[C@H](O)C(C)O7)c(C)c(O)c6c5O)C[C@H]4C(OC)C(=O)[C@@H](O)[C@@H](C)O)OC(C)[C@H]3O)OC(C)[C@@H]2O)OC(C)[C@@H]1O (stereo not given in full) | -4.81% (active) | -20.4% (active) | -62% (active) | 4.52% (active) | 4.82% (active) | -18.8% (active) | 4.61% (active) |  |
| O=C(NCCCCNC(=O)OCc1ccc2c(Cl)cc(Cl)c(O)c2n1)OCc1ccc2c(Cl)cc(Cl)c(O)c2n1 | 61% | 15.3% | -48.7% (active) | 13.7% | 7.49% (active) | 18.5% | 6.41% (active) |  |
| O=Nc1c(-c2c(O)[nH]c3ncccc23)[nH]c2ccccc12 | 49.1% | 45.2% | 72.6% | 67.8% | 36.9% |  | 15% | 62.8% |
| C=C1C(=O)O[C@H]2[C@H]1CC/C(COC(=O)NCc1ccc(Cn3c(=O)sn(CCI)c3=O)cc1)=C\CC[C@@]1(C)O[C@@H]21 | 27.1% | 69.8% | 57.1% | 24.7% | 20% | 107% | 91.5% |  |
| COc1cnc2c(c1)C(=O)c1c-2n(CCCNCCO)c(=O)c2ccncc12 | -4.8% (active) | 19% | 5.96% (active) | 0.768% (active) | -49.8% (active) | 26.4% | 6.99% (active) |  |
| c1ccc(CNc2c3ccccc3nc3ccccc23)cc1 | 37.7% | 72.8% | 42.8% | 12% | 8.4% (active) | 38.2% | 30.5% |  |
